# Test results reported in ChEMBL document CHEMBL5606460, “ASAP - DENV-2 NS2B-NS3 protease fluorescence single point” (2024).
# Screen size: about 2,000 compounds; about 110 (5.5%) showed an effect of 50% or more. This is one part of a sample in which strong results are shown more often than they occur.
# Target: Genome polyprotein (dengue virus type 2) (UniProt P29990)
# [1] = Thailand/16681/1984, Concentration 25.0 uM, Number of replicates 1.0
smiles,measurement,setting,value
CCn1ccnc(N2CC[C@@H](CO)C2)c1=O,inhibition,"Thailand/16681/1984, Concentration 49.5 uM, Number of replicates 2.0, Standard deviation 0.40547257598729775 %",8.04%
same,inhibition,"Thailand/16681/1984, Concentration 99.01 uM, Number of replicates 2.0, Standard deviation 0.38043701079703857 %",15.5%
same,inhibition,"Thailand/16681/1984, Concentration 198.0 uM, Number of replicates 2.0, Standard deviation 0.16218916526483432 %",28.5%
CCn1c(=O)c(N2CC[C@@H](CO)C2)nc2ccccc21,inhibition,"Thailand/16681/1984, Concentration 49.5 uM, Number of replicates 2.0, Standard deviation 0.8446781408235627 %",16.3%
same,inhibition,"Thailand/16681/1984, Concentration 99.01 uM, Number of replicates 2.0, Standard deviation 1.6946189057395897 %",33.2%
same,inhibition,"Thailand/16681/1984, Concentration 198.0 uM, Number of replicates 2.0, Standard deviation 1.3775046688444705 %",53.9%
C[C@H](NC(=O)C1CCN(c2ccc(C=O)cc2)CC1)C12CC3CC(CC(C3)C1)C2,inhibition,[1],15%
CN(C(=O)C1CCN(c2ccc(C=O)cc2)CC1)[C@H]1CCN(Cc2ccccc2)C1,inhibition,[1],13.8%
Cc1nnc([C@H](C)n2cc(C3CCNCC3)c(C)n2)o1,inhibition,"Thailand/16681/1984, Concentration 49.5 uM, Number of replicates 2.0, Standard deviation 23.401160981224884 %",6.09%
same,inhibition,"Thailand/16681/1984, Concentration 99.01 uM, Number of replicates 2.0, Standard deviation 17.471832455878243 %",11.7%
same,inhibition,"Thailand/16681/1984, Concentration 198.0 uM, Number of replicates 2.0, Standard deviation 4.4669335919131345 %",-3.53%
Cc1cc(CO)c2cccc(Cc3cccc(C(=O)N[C@@H](C)C(N)=O)c3)c2n1,inhibition,"Thailand/16681/1984, Concentration 49.95 uM, Number of replicates 2.0, Standard deviation 0.7962665847500093 %",6.57%
same,inhibition,"Thailand/16681/1984, Concentration 99.9 uM, Number of replicates 2.0, Standard deviation 0.21200201975767785 %",24.1%
Cc1cc(CO)c2cccc(CC(=O)Nc3ccc(C(=O)O)o3)c2n1,inhibition,"Thailand/16681/1984, Concentration 49.95 uM, Number of replicates 2.0, Standard deviation 0.6719381020899052 %",88.9%
same,inhibition,"Thailand/16681/1984, Concentration 99.9 uM, Number of replicates 2.0, Standard deviation 0.0646782165500299 %",94%
Cc1cc(CO)c2cccc(Cc3ccccc3C(=O)Nc3ccc(C(=O)O)o3)c2n1,inhibition,"Thailand/16681/1984, Concentration 49.95 uM, Number of replicates 2.0, Standard deviation 1.5990008562851066 %",16.8%
same,inhibition,"Thailand/16681/1984, Concentration 99.9 uM, Number of replicates 2.0, Standard deviation 2.1056511568076566 %",34.4%
Cc1cc(CO)c2cccc(Nc3ccc(C(=O)O)o3)c2n1,inhibition,"Thailand/16681/1984, Concentration 49.95 uM, Number of replicates 2.0, Standard deviation 2.0261345521834873 %",10.8%
same,inhibition,"Thailand/16681/1984, Concentration 99.9 uM, Number of replicates 2.0, Standard deviation 1.7612979174821286 %",14%
Cc1cc(CO)c2cccc(Cc3cccc(C(=O)Nc4ccc(C(=O)O)o4)c3)c2n1,inhibition,"Thailand/16681/1984, Concentration 49.95 uM, Number of replicates 2.0, Standard deviation 0.4498774840540114 %",35.3%
same,inhibition,"Thailand/16681/1984, Concentration 99.9 uM, Number of replicates 2.0, Standard deviation 0.6611646932609445 %",80.5%
Cc1cc(CO)c2cccc(CC(=O)NC[C@H](C)O)c2n1,inhibition,"Thailand/16681/1984, Concentration 99.9 uM, Number of replicates 2.0, Standard deviation 0.37872079112567497 %",-9.3%
O=Cc1ccc(N2CCC(C(=O)Nc3ccccc3Oc3ccccc3)CC2)cc1,inhibition,[1],14.2%
c1ccc2c([C@H]3CCN(Cc4ccon4)C3)c[nH]c2c1,inhibition,"Thailand/16681/1984, Concentration 49.5 uM, Number of replicates 2.0, Standard deviation 1.9476178393933903 %",-2.85%
same,inhibition,"Thailand/16681/1984, Concentration 99.01 uM, Number of replicates 2.0, Standard deviation 2.5164078728535832 %",-2.25%
same,inhibition,"Thailand/16681/1984, Concentration 198.0 uM, Number of replicates 2.0, Standard deviation 2.4110409873352823 %",-1.68%
O=Cc1ccc(N2CCC(C(=O)N3CCN(CCOc4ccccc4)CC3)CC2)cc1,inhibition,[1],11.7%
CC(C)Nc1nc2ccc(C(=O)NCc3cnn(C)c3)cc2[nH]1,inhibition,"Thailand/16681/1984, Concentration 49.5 uM, Number of replicates 2.0, Standard deviation 2.4534347281334856 %",-3.32%
same,inhibition,"Thailand/16681/1984, Concentration 99.01 uM, Number of replicates 2.0, Standard deviation 2.252490861313308 %",-2.73%
same,inhibition,"Thailand/16681/1984, Concentration 198.0 uM, Number of replicates 2.0, Standard deviation 1.9859869815785558 %",-2.52%
NCc1ccc(C[C@H](NC(=O)c2ccccc2)C(=O)Nc2cccc(C(N)=O)c2)cc1,inhibition,"Thailand/16681/1984, Concentration 49.5 uM, Number of replicates 2.0, Standard deviation 0.2094720287352659 %",-3.21%
same,inhibition,"Thailand/16681/1984, Concentration 99.01 uM, Number of replicates 2.0, Standard deviation 1.2712236353041253 %",-1.98%
same,inhibition,"Thailand/16681/1984, Concentration 198.0 uM, Number of replicates 2.0, Standard deviation 0.9103772804850719 %",-0.193%
N#Cc1ccc(C[C@H](NC(=O)c2ccccc2)C(=O)NCCCCNC(=N)N)cc1,inhibition,"Thailand/16681/1984, Concentration 49.5 uM, Number of replicates 2.0, Standard deviation 0.6326801671633419 %",-5.12%
same,inhibition,"Thailand/16681/1984, Concentration 99.01 uM, Number of replicates 2.0, Standard deviation 1.2914777248245206 %",-4.14%
same,inhibition,"Thailand/16681/1984, Concentration 198.0 uM, Number of replicates 2.0, Standard deviation 0.45252363179091937 %",-1.98%
N=C(N)NCCC[C@H](NC(=O)[C@H](Cc1ccc(CN)cc1)NC(=O)c1ccccc1)B(O)O,inhibition,"Thailand/16681/1984, Concentration 25.0 uM, Number of replicates 3.0, Standard deviation 0.03506963405710981 %",99.2%
same,inhibition,"Thailand/16681/1984, Concentration 49.5 uM, Number of replicates 2.0, Standard deviation 0.000841588271065532 %",99.2%
same,inhibition,"Thailand/16681/1984, Concentration 49.5 uM, Number of replicates 2.0, Standard deviation 0.023586050776272474 %",99.1%
same,inhibition,"Thailand/16681/1984, Concentration 49.5 uM, Number of replicates 2.0, Standard deviation 0.03248746518177329 %",99.4%
same,inhibition,"Thailand/16681/1984, Concentration 49.5 uM, Number of replicates 2.0, Standard deviation 0.05596562002585788 %",99.3%
same,inhibition,"Thailand/16681/1984, Concentration 49.5 uM, Number of replicates 2.0, Standard deviation 0.06712205941408557 %",99.5%
same,inhibition,"Thailand/16681/1984, Concentration 49.5 uM, Number of replicates 2.0, Standard deviation 0.09040060678362256 %",99.2%
same,inhibition,"Thailand/16681/1984, Concentration 49.5 uM, Number of replicates 2.0, Standard deviation 0.09520737056259301 %",99.3%
same,inhibition,"Thailand/16681/1984, Concentration 49.95 uM, Number of replicates 2.0, Standard deviation 0.47465039008435067 %",97.5%
same,inhibition,"Thailand/16681/1984, Concentration 99.01 uM, Number of replicates 2.0, Standard deviation 0.0013325147625204256 %",99.6%
same,inhibition,"Thailand/16681/1984, Concentration 99.01 uM, Number of replicates 2.0, Standard deviation 0.024875407165917744 %",99.7%
same,inhibition,"Thailand/16681/1984, Concentration 99.01 uM, Number of replicates 2.0, Standard deviation 0.05930499912707304 %",99.8%
same,inhibition,"Thailand/16681/1984, Concentration 99.01 uM, Number of replicates 2.0, Standard deviation 0.0639876825840274 %",99.6%
same,inhibition,"Thailand/16681/1984, Concentration 99.01 uM, Number of replicates 2.0, Standard deviation 0.06968458780354793 %",99.8%
same,inhibition,"Thailand/16681/1984, Concentration 99.01 uM, Number of replicates 2.0, Standard deviation 0.07464240588758142 %",99.5%
same,inhibition,"Thailand/16681/1984, Concentration 99.01 uM, Number of replicates 2.0, Standard deviation 0.12292583554166162 %",99.6%
same,inhibition,"Thailand/16681/1984, Concentration 99.9 uM, Number of replicates 2.0, Standard deviation 0.4080138623651106 %",98.7%
same,inhibition,"Thailand/16681/1984, Concentration 198.0 uM, Number of replicates 2.0, Standard deviation 0.0010358009490037316 %",99.7%
same,inhibition,"Thailand/16681/1984, Concentration 198.0 uM, Number of replicates 2.0, Standard deviation 0.007655216388730705 %",99.8%
same,inhibition,"Thailand/16681/1984, Concentration 198.0 uM, Number of replicates 2.0, Standard deviation 0.011571838727151066 %",99.8%
same,inhibition,"Thailand/16681/1984, Concentration 198.0 uM, Number of replicates 2.0, Standard deviation 0.02492935513201169 %",99.9%
same,inhibition,"Thailand/16681/1984, Concentration 198.0 uM, Number of replicates 2.0, Standard deviation 0.05517797972088629 %",99.9%
same,inhibition,"Thailand/16681/1984, Concentration 198.0 uM, Number of replicates 2.0, Standard deviation 0.06791509451566656 %",99.8%
same,inhibition,"Thailand/16681/1984, Concentration 198.0 uM, Number of replicates 2.0, Standard deviation 0.07632018763310308 %",99.6%
O=Cc1ccc(N2CCC(C(=O)N3CCN(c4ccnc5cc(Cl)ccc45)CC3)CC2)cc1,inhibition,[1],1.86%
CC(C)CC(=O)N1CCC(NC(=O)C2CCN(c3ccc(C=O)cc3)CC2)CC1,inhibition,[1],14.2%
